Laboratory results published in publication PMC12529666, “Dysregulation of AGO2-miRNA dynamics underlies the AGO2-associated Lessel–Kreienkamp syndrome”.
Positions count from the first letter of the chain named.

B1: ACGTCTTA (ssRNA)
RNA 1: GAGUUCUACAGUCCGACGAUCCCAACACGUCUUACACCUGGAAUUCUCGGGUGCCAA
RNA 2: UGGAGUGUGACAAUGGUGUUUG
DNA 1: GATCGTCGGACTGTAGAACTC
DNA 2: TTGGCACCCGAGAATTCCA
modifications: constant regions annealed to DNA blockers; guide miR-122 5' phosphate
B2: GCGTTCCA (ssRNA)
RNA 1: B1 RNA 1 with A27G, C31U, U32C, U33C
RNA 2: UGGAGUGUGACAAUGGUGUUUG
DNA 1: GATCGTCGGACTGTAGAACTC
DNA 2: TTGGCACCCGAGAATTCCA
modifications: constant regions annealed to DNA blockers; guide miR-122 5' phosphate
B3: ATATTCTA (ssRNA)
RNA 1: B1 RNA 1 with C28U, G29A, C31U, U32C
RNA 2: UGGAGUGUGACAAUGGUGUUUG
DNA 1: GATCGTCGGACTGTAGAACTC
DNA 2: TTGGCACCCGAGAATTCCA
modifications: constant regions annealed to DNA blockers; guide miR-122 5' phosphate
B4: ACATTCCG (ssRNA)
RNA 1: B1 RNA 1 with G29A, C31U, U32C, U33C, A34G
RNA 2: UGGAGUGUGACAAUGGUGUUUG
DNA 1: GATCGTCGGACTGTAGAACTC
DNA 2: TTGGCACCCGAGAATTCCA
modifications: constant regions annealed to DNA blockers; guide miR-122 5' phosphate
B5: ATATCTTA (ssRNA)
RNA 1: B1 RNA 1 with C28U, G29A
RNA 2: UGGAGUGUGACAAUGGUGUUUG
DNA 1: GATCGTCGGACTGTAGAACTC
DNA 2: TTGGCACCCGAGAATTCCA
modifications: constant regions annealed to DNA blockers; guide miR-122 5' phosphate
B6: GCGCCCTA (ssRNA)
RNA 1: B1 RNA 1 with A27G, U30C, U32C
RNA 2: UGGAGUGUGACAAUGGUGUUUG
DNA 1: GATCGTCGGACTGTAGAACTC
DNA 2: TTGGCACCCGAGAATTCCA
modifications: constant regions annealed to DNA blockers; guide miR-122 5' phosphate
B7: GCGCTCTA (ssRNA)
RNA 1: B1 RNA 1 with A27G, U30C, C31U, U32C
RNA 2: UGGAGUGUGACAAUGGUGUUUG
DNA 1: GATCGTCGGACTGTAGAACTC
DNA 2: TTGGCACCCGAGAATTCCA
modifications: constant regions annealed to DNA blockers; guide miR-122 5' phosphate
B8: ATGTCCTA (ssRNA)
RNA 1: B1 RNA 1 with C28U, U32C
RNA 2: UGGAGUGUGACAAUGGUGUUUG
DNA 1: GATCGTCGGACTGTAGAACTC
DNA 2: TTGGCACCCGAGAATTCCA
modifications: constant regions annealed to DNA blockers; guide miR-122 5' phosphate
B9: ATGCCCCA (ssRNA)
RNA 1: B1 RNA 1 with C28U, U30C, U32C, U33C
RNA 2: UGGAGUGUGACAAUGGUGUUUG
DNA 1: GATCGTCGGACTGTAGAACTC
DNA 2: TTGGCACCCGAGAATTCCA
modifications: constant regions annealed to DNA blockers; guide miR-122 5' phosphate
B10: ACGCCCTA (ssRNA)
RNA 1: B1 RNA 1 with U30C, U32C
RNA 2: UGGAGUGUGACAAUGGUGUUUG
DNA 1: GATCGTCGGACTGTAGAACTC
DNA 2: TTGGCACCCGAGAATTCCA
modifications: constant regions annealed to DNA blockers; guide miR-122 5' phosphate
B11: GTGTCTTA (ssRNA)
RNA 1: B1 RNA 1 with A27G, C28U
RNA 2: UGGAGUGUGACAAUGGUGUUUG
DNA 1: GATCGTCGGACTGTAGAACTC
DNA 2: TTGGCACCCGAGAATTCCA
modifications: constant regions annealed to DNA blockers; guide miR-122 5' phosphate
B12: ACGTCCTA (ssRNA)
RNA 1: B1 RNA 1 with U32C
RNA 2: UGGAGUGUGACAAUGGUGUUUG
DNA 1: GATCGTCGGACTGTAGAACTC
DNA 2: TTGGCACCCGAGAATTCCA
modifications: constant regions annealed to DNA blockers; guide miR-122 5' phosphate
B13: ACACCTTG (ssRNA)
RNA 1: B1 RNA 1 with G29A, U30C, A34G
RNA 2: UGGAGUGUGACAAUGGUGUUUG
DNA 1: GATCGTCGGACTGTAGAACTC
DNA 2: TTGGCACCCGAGAATTCCA
modifications: constant regions annealed to DNA blockers; guide miR-122 5' phosphate
B14: ATATCCCA (ssRNA)
RNA 1: B1 RNA 1 with C28U, G29A, U32C, U33C
RNA 2: UGGAGUGUGACAAUGGUGUUUG
DNA 1: GATCGTCGGACTGTAGAACTC
DNA 2: TTGGCACCCGAGAATTCCA
modifications: constant regions annealed to DNA blockers; guide miR-122 5' phosphate
B15: ACGTTTTA (ssRNA)
RNA 1: B1 RNA 1 with C31U
RNA 2: UGGAGUGUGACAAUGGUGUUUG
DNA 1: GATCGTCGGACTGTAGAACTC
DNA 2: TTGGCACCCGAGAATTCCA
modifications: constant regions annealed to DNA blockers; guide miR-122 5' phosphate
B16: GTATTCCG (ssRNA)
RNA 1: B1 RNA 1 with A27G, C28U, G29A, C31U, U32C, U33C, A34G
RNA 2: UGGAGUGUGACAAUGGUGUUUG
DNA 1: GATCGTCGGACTGTAGAACTC
DNA 2: TTGGCACCCGAGAATTCCA
modifications: constant regions annealed to DNA blockers; guide miR-122 5' phosphate
B17: GCATTCTA (ssRNA)
RNA 1: B1 RNA 1 with A27G, G29A, C31U, U32C
RNA 2: UGGAGUGUGACAAUGGUGUUUG
DNA 1: GATCGTCGGACTGTAGAACTC
DNA 2: TTGGCACCCGAGAATTCCA
modifications: constant regions annealed to DNA blockers; guide miR-122 5' phosphate
B18: GCGCCCCA (ssRNA)
RNA 1: B1 RNA 1 with A27G, U30C, U32C, U33C
RNA 2: UGGAGUGUGACAAUGGUGUUUG
DNA 1: GATCGTCGGACTGTAGAACTC
DNA 2: TTGGCACCCGAGAATTCCA
modifications: constant regions annealed to DNA blockers; guide miR-122 5' phosphate
B19: GCGCTTCA (ssRNA)
RNA 1: B1 RNA 1 with A27G, U30C, C31U, U33C
RNA 2: UGGAGUGUGACAAUGGUGUUUG
DNA 1: GATCGTCGGACTGTAGAACTC
DNA 2: TTGGCACCCGAGAATTCCA
modifications: constant regions annealed to DNA blockers; guide miR-122 5' phosphate
B20: ACGCTCTA (ssRNA)
RNA 1: B1 RNA 1 with U30C, C31U, U32C
RNA 2: UGGAGUGUGACAAUGGUGUUUG
DNA 1: GATCGTCGGACTGTAGAACTC
DNA 2: TTGGCACCCGAGAATTCCA
modifications: constant regions annealed to DNA blockers; guide miR-122 5' phosphate
B21: ACGCCTTA (ssRNA)
RNA 1: B1 RNA 1 with U30C
RNA 2: UGGAGUGUGACAAUGGUGUUUG
DNA 1: GATCGTCGGACTGTAGAACTC
DNA 2: TTGGCACCCGAGAATTCCA
modifications: constant regions annealed to DNA blockers; guide miR-122 5' phosphate

These binders were tested against AGO2 WT (phosphosite mutant background) (Homo sapiens, UniProt Q9UKV8 1-859, S387D;S824A;S828D;S831D;S834A) (assay: RNA Bind-n-Seq (nitrocellulose filter binding and sequencing); miR-122 guide loaded in AGO2; 60 min incubation; 30 mM Tris pH 8.0, 100 mM potassium acetate, 2 mM magnesium acetate, 0.5 mM TCEP, 0.005% NP-40, 0.01 mg/ml yeast tRNA; 3 nM AGO2-miR-122, 100 nM RNA library; 60; high values mean tight binding). Conditions: protein: recombinant; tags: His6 (N-terminal, pFastBac HTA).
Sequence of AGO2 WT (phosphosite mutant background) (Q9UKV8 whole entry S387D/S824A/S828D/S831D/S834A): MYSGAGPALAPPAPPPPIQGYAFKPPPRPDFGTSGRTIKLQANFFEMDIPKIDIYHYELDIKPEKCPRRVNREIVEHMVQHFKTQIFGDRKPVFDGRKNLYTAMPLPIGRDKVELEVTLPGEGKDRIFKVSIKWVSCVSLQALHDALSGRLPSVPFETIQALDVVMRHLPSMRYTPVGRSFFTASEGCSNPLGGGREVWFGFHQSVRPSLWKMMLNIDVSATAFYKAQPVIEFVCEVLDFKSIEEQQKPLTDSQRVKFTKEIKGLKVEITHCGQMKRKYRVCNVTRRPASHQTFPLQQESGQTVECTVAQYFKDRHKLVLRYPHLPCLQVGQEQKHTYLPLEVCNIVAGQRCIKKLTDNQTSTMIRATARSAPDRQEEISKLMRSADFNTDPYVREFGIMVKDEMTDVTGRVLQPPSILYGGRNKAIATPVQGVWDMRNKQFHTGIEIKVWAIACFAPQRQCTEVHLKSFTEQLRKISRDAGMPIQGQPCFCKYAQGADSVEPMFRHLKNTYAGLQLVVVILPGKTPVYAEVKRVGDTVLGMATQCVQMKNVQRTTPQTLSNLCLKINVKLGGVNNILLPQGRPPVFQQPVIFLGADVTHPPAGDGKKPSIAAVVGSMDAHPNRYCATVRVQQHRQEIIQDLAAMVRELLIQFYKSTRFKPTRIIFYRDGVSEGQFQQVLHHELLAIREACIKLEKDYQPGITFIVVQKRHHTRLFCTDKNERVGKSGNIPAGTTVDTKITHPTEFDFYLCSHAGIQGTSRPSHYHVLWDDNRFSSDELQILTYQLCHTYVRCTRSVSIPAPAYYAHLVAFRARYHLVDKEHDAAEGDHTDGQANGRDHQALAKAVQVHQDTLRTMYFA
Method in brief: (§1)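 Fold enrichment is each target's read fraction divided by its read fraction in the input library. Sf9 insect cells expressed His-tagged AGO2 from baculovirus; the protein was loaded with a synthetic guide RNA and purified by Ni-NTA and a biotinylated capture oligo. The bound RNA was extracted, reverse-transcribed, barcode-amplified and sequenced on Illumina.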
In the case of B1, the binding signal is reported as 0.13 fold enrichment over input.
B19 was tested, and the binding signal was 0.123 fold enrichment over input.

The binders below were run against AGO2 L192P (Homo sapiens, UniProt Q9UKV8 1-859, L192P;S387D;S824A;S828D;S831D;S834A) in the same assay as above. Conditions: protein: recombinant; tags: His6 (N-terminal, pFastBac HTA).
Sequence of AGO2 L192P (Q9UKV8 whole entry L192P/S387D/S824A/S828D/S831D/S834A): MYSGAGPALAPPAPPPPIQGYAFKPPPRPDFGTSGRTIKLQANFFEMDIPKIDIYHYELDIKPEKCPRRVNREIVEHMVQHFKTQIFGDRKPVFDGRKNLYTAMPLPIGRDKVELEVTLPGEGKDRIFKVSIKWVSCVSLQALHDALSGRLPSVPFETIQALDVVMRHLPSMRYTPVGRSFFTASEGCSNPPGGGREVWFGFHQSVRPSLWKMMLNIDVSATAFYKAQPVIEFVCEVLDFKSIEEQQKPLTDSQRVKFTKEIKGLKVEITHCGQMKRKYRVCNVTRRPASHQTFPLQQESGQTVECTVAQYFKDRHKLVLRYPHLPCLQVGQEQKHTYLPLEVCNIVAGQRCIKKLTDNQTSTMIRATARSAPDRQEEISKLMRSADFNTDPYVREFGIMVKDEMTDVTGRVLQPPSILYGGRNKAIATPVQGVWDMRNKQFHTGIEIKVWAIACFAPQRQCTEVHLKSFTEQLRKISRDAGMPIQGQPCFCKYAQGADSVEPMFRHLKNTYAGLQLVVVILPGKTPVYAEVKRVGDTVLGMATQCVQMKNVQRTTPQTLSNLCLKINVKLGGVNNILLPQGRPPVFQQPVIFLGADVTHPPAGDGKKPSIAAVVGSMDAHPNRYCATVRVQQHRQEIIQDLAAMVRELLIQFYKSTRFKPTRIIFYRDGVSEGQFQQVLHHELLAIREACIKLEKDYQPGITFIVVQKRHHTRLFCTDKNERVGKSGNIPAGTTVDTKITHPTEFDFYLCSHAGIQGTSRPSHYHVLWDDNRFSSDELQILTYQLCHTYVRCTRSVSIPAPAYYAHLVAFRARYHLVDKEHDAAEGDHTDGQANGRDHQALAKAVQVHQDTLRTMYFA
Method in brief: as §1
With B1 the binding signal was 0.525 fold enrichment over input.
B2 was tested, and the binding signal was 0.477 fold enrichment over input.
In the case of B3, the binding signal is reported as 0.453 fold enrichment over input.
For B4, the binding signal was 0.382 fold enrichment over input.
With B5 the binding signal was 0.456 fold enrichment over input.
B6 was tested, and the binding signal was 0.492 fold enrichment over input.
B7 was tested, and the binding signal was 0.459 fold enrichment over input.
With B8 the binding signal was 0.506 fold enrichment over input.
In the case of B9, the binding signal is reported as 0.494 fold enrichment over input.
With B10 the binding signal was 0.505 fold enrichment over input.
For B11, the binding signal was 0.461 fold enrichment over input.
With B12 the binding signal was 0.475 fold enrichment over input.
In the case of B13, the binding signal is reported as 0.422 fold enrichment over input.
B14 was tested, and the binding signal was 0.464 fold enrichment over input.
With B15 the binding signal was 0.447 fold enrichment over input.
With B16 the binding signal was 0.43 fold enrichment over input.
For B17, the binding signal was 0.45 fold enrichment over input.
For B18, the binding signal was 0.498 fold enrichment over input.
For B19, the binding signal was 0.498 fold enrichment over input.
For B20, the binding signal was 0.429 fold enrichment over input.
B21 was tested, and the binding signal was 0.493 fold enrichment over input.

What follows are binders tested against AGO2 A367P (Homo sapiens, UniProt Q9UKV8 1-859, A367P;S387D;S824A;S828D;S831D;S834A) in the same assay as above. Conditions: protein: recombinant; tags: His6 (N-terminal, pFastBac HTA).
Sequence of AGO2 A367P (Q9UKV8 whole entry A367P/S387D/S824A/S828D/S831D/S834A): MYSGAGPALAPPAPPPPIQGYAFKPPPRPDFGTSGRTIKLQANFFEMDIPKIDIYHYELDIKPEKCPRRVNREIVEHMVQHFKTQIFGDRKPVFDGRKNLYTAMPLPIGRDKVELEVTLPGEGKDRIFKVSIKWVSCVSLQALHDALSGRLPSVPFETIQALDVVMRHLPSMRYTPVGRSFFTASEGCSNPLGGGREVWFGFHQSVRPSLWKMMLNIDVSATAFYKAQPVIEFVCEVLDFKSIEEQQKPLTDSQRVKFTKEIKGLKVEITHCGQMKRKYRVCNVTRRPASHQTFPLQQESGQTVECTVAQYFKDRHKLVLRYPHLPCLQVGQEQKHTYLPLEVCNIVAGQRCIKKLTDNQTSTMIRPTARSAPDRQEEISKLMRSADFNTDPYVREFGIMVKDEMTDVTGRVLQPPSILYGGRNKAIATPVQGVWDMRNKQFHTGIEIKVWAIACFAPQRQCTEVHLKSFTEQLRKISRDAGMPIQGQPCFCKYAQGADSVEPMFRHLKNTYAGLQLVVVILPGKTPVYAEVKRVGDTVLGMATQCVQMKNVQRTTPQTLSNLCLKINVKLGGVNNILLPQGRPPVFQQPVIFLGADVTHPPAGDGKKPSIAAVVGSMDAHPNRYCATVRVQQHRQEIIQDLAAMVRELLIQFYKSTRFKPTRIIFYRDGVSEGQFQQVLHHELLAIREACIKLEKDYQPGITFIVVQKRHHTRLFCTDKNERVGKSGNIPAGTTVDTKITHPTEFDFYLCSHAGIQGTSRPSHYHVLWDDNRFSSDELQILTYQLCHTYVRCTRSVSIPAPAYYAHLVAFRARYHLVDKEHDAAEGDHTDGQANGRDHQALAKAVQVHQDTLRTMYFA
Method in brief: as §1
In the case of B1, the binding signal is reported as 0.269 fold enrichment over input.
With B2 the binding signal was 0.187 fold enrichment over input.
B3 was tested, and the binding signal was 0.18 fold enrichment over input.
B4 was tested, and the binding signal was 0.156 fold enrichment over input.
With B5 the binding signal was 0.179 fold enrichment over input.
For B6, the binding signal was 0.195 fold enrichment over input.
In the case of B7, the binding signal is reported as 0.19 fold enrichment over input.
For B8, the binding signal was 0.238 fold enrichment over input.
B9 was tested, and the binding signal was 0.191 fold enrichment over input.
With B10 the binding signal was 0.194 fold enrichment over input.
B11 was tested, and the binding signal was 0.173 fold enrichment over input.
B12 was tested, and the binding signal was 0.205 fold enrichment over input.
With B13 the binding signal was 0.169 fold enrichment over input.
For B14, the binding signal was 0.195 fold enrichment over input.
In the case of B15, the binding signal is reported as 0.21 fold enrichment over input.
For B16, the binding signal was 0.158 fold enrichment over input.
For B17, the binding signal was 0.181 fold enrichment over input.
For B18, the binding signal was 0.192 fold enrichment over input.
B19 was tested, and the binding signal was 0.238 fold enrichment over input.
For B20, the binding signal was 0.173 fold enrichment over input.
In the case of B21, the binding signal is reported as 0.221 fold enrichment over input.

What follows are binders tested against AGO2 T357M (Homo sapiens, UniProt Q9UKV8 1-859, T357M;S387D;S824A;S828D;S831D;S834A) in the same assay as above. Conditions: protein: recombinant; tags: His6 (N-terminal, pFastBac HTA).
Sequence of AGO2 T357M (Q9UKV8 whole entry T357M/S387D/S824A/S828D/S831D/S834A): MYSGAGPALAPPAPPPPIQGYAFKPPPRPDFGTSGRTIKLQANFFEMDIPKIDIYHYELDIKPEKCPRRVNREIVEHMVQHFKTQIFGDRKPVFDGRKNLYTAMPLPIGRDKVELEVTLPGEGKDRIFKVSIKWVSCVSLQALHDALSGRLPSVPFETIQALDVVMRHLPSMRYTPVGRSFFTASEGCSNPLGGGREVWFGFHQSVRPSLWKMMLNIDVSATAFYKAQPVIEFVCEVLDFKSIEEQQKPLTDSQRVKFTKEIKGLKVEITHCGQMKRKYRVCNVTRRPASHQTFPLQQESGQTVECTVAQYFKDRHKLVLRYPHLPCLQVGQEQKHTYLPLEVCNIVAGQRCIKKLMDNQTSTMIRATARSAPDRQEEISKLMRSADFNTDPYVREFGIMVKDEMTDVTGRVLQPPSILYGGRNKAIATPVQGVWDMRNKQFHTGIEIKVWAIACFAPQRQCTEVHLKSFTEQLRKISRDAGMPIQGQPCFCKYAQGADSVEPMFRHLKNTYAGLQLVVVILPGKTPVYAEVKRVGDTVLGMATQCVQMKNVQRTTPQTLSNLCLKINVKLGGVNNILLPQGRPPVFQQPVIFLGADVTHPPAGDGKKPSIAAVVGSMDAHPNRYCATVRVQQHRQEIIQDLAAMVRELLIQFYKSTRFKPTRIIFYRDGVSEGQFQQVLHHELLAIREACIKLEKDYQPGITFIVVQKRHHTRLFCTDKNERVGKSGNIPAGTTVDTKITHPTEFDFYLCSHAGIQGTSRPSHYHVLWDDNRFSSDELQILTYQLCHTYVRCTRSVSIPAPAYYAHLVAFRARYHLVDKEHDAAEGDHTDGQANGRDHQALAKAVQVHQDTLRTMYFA
Method in brief: as §1
With B1 the binding signal was 0.643 fold enrichment over input.
With B2 the binding signal was 0.592 fold enrichment over input.
For B3, the binding signal was 0.631 fold enrichment over input.
For B4, the binding signal was 0.428 fold enrichment over input.
In the case of B5, the binding signal is reported as 0.593 fold enrichment over input.
For B6, the binding signal was 0.721 fold enrichment over input.
In the case of B7, the binding signal is reported as 0.635 fold enrichment over input.
For B8, the binding signal was 0.592 fold enrichment over input.
For B9, the binding signal was 0.652 fold enrichment over input.
B10 was tested, and the binding signal was 0.681 fold enrichment over input.
In the case of B11, the binding signal is reported as 0.599 fold enrichment over input.
B12 was tested, and the binding signal was 0.603 fold enrichment over input.
In the case of B13, the binding signal is reported as 0.452 fold enrichment over input.
In the case of B14, the binding signal is reported as 0.568 fold enrichment over input.
In the case of B15, the binding signal is reported as 0.571 fold enrichment over input.
B16 was tested, and the binding signal was 0.624 fold enrichment over input.
With B17 the binding signal was 0.63 fold enrichment over input.
For B18, the binding signal was 0.741 fold enrichment over input.
In the case of B19, the binding signal is reported as 0.703 fold enrichment over input.
B20 was tested, and the binding signal was 0.54 fold enrichment over input.
With B21 the binding signal was 0.625 fold enrichment over input.

These binders were tested against AGO2 F182del (Homo sapiens, UniProt Q9UKV8 1-859, S387D;S824A;S828D;S831D;S834A;del182-182) in the same assay as above. Conditions: protein: recombinant; tags: His6 (N-terminal, pFastBac HTA).
Sequence of AGO2 F182del (Q9UKV8 other isoform, or with tags, fused parts or gaps S387D;S824A;S828D;S831D;S834A;del182-182): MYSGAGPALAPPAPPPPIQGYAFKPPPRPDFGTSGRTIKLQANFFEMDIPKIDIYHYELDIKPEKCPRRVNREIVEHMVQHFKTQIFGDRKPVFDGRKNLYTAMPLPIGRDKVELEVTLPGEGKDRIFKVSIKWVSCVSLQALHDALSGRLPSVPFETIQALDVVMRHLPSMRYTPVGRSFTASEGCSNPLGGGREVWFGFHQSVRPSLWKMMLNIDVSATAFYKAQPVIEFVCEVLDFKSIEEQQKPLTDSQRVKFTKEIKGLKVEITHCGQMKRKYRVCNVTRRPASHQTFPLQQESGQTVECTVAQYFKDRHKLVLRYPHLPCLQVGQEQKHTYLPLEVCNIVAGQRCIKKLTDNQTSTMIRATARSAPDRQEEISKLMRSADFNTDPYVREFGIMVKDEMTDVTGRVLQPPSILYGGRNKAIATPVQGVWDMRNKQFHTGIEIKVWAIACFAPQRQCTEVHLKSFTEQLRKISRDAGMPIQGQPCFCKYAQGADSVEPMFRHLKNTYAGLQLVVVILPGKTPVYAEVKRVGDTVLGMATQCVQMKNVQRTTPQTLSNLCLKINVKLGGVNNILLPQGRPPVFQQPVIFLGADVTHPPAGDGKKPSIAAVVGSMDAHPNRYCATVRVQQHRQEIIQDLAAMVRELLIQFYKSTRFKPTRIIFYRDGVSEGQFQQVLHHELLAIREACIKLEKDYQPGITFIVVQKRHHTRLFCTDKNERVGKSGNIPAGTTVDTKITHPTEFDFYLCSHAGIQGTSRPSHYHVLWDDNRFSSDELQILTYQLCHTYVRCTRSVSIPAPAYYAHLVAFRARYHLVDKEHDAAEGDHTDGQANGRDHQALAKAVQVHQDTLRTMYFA
Method in brief: as §1
With B1 the binding signal was 0.333 fold enrichment over input.
B2 was tested, and the binding signal was 0.161 fold enrichment over input.
With B4 the binding signal was 0.178 fold enrichment over input.
In the case of B8, the binding signal is reported as 0.262 fold enrichment over input.
For B9, the binding signal was 0.191 fold enrichment over input.
With B12 the binding signal was 0.187 fold enrichment over input.
B13 was tested, and the binding signal was 0.318 fold enrichment over input.
In the case of B14, the binding signal is reported as 0.249 fold enrichment over input.
With B15 the binding signal was 0.204 fold enrichment over input.
With B19 the binding signal was 0.289 fold enrichment over input.
With B21 the binding signal was 0.246 fold enrichment over input.
